# This excerpt belongs to a sample that is enriched for hits.
# Tb PYK inh – T. brucei pyruvate kinase inhibition; TbPYK enzyme, Kinase-Glo Plus ATP luminescence, 45 min; Potency, µM (doses to about 76.8 µM), inactives show at the top dose activity, negative = inhibition, hits mostly inhibitors; hit rate 0.12% among 410,000; also: potency is read from the fitted curve at half-maximal effect; % is scaled to controls: 0 for no effect and ±100 for the full control effect; nearly all actives have a fitted effect of over 50% in size
#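 Assay buffer: 50 mM TEA pH 7.2, 100 mM KCl, 10 mM MgCl2, 0.05% BSA, 0.01% Tween-20. Pyruvate kinase from T. brucei plus substrate met compound, then ADP (130 uM final). Luminescence was read post 45 min RT.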
# CHX counter – counter-screen for Shiga toxin inhibitors: cycloheximide protein synthesis inhibition. AID 2314. hit rate 12% among 300,000. cell reporter, cycloheximide protein synthesis inhibition counterscreen. max response, %; in the data active = max response mostly above about 13%, no sharp cut-off; inactive = mostly below about 14%; also: read at 38.3 µM for the half of the compounds with a filed dose; 0% is about no effect
# Shiga toxin inh – inhibitors of Shiga toxin in Vero cells; Vero cells, Shiga toxin protein synthesis inhibition reporter; inhibition, % at 38.7 µM; hit rate 9.2% among 290,000; AID 2315; in the data active = inhibition mostly above about 28%, no sharp cut-off; inactive = mostly below about 43%; also: 0% is about no effect
# RE007 growth inh – less growth of the S. pombe RE007 Vpr strain; Potency, µM (top dose mostly 92.2 µM), without a hit: at the top dose activity change, negative = less growth, actives largely listed as inhibitors; AID 651644; S. pombe RE007 Vpr strain, BacTiter-Glo ATP luminescence, 24 h; hit rate 0.21% among 360,000; active = well fitted falling curve with a large enough effect; inconclusive = small, poorly fitted or top-dose-only effect; inactive = no such curve, though single readings can be large or run the other way; also: potency is read from the fitted curve at half-maximal effect; % is scaled to controls: 0 for no effect and ±100 for the full control effect; nearly all actives have a fitted effect of over 50% in size
#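 Fission yeast strain RE007, carrying one chromosomally integrated HIV-1 vpr copy, was seeded at OD 0.01 in PMG+AL medium with 23 nL pinned compound. After 24 h at 30 °C and 99% humidity, viability was read by BacTiter-Glo luminescence.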
# LmPK inh – blocks Leishmania mexicana pyruvate kinase activity; Q27686; purified LmPK, Kinase-Glo ATP luminescence, 1 h; Potency, µM (titrated, usually from 57.5 µM), for the others: top-dose activity change, negative = inhibition, most hits filed as inhibitors; hit rate 0.37% among 290,000; AID 1721; also: potency is read from the fitted curve at half-maximal effect; % is scaled to controls: 0 for no effect and ±100 for the full control effect
#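 Screened at intermediate enzyme activity to detect both inhibitors and activators: LmPK at 0.1 nM, with a 0.5 nM enzyme column as activation reference. PEP 0.5 mM, ADP 0.1 mM; ATP detected by luminescence after 1 h.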
# FBPA Giardia inh – inhibitors of Giardia lamblia fructose-1,6-bisphosphate aldolase; A8B2U2; purified Giardia FBPA; Potency, µM (series often up to 59.6 µM), for the others: top-dose activity, negative = inhibition, usual class: inhibitors; hit rate 0.71% among 290,000; AID 2451; also: potency is read from the fitted curve at half-maximal effect; % is scaled to controls: 0 for no effect and ±100 for the full control effect; nearly all actives have a fitted effect of over 55% in size
# Target sequence (A8B2U2 whole entry, looked up): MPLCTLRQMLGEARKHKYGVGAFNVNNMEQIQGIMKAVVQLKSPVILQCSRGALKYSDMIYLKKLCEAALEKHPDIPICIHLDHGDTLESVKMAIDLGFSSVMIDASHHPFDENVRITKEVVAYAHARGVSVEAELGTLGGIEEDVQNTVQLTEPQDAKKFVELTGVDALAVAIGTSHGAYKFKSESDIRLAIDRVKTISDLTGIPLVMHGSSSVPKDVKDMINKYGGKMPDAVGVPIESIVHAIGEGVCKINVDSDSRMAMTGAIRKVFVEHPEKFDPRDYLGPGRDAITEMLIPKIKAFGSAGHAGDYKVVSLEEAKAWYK
#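 Giardia FBPA (40 nM reagent) was preincubated 10 min at RT with compound (up to 57.5 uM final), then substrate plus GAPDH/TPI/NAD/arsenate coupling system with diaphorase/resazurin was added; resorufin fluorescence (525/598 nm) was read after 20 min.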
# Starred values were filed as active, the others as inactive; ? = inconclusive; nt = no result given; + = active, no number; [ ] = another dose, or the depositor's remark. Unless noted, calls follow the shape of the dose curve; as a rule, active = well fitted curve in the direction sought with a large enough effect; inconclusive = small, poorly fitted or top-dose-only effect, or another doubt; inactive = no such curve, though single readings can be large; an effect the other way counts as inactive or inconclusive.
SMILES,Tb PYK inh,CHX counter,Shiga toxin inh,RE007 growth inh,LmPK inh,FBPA Giardia inh
CCn1c(CNC(C)=O)nnc1SCC(=O)c1ccc(Br)cc1,-17%,3,13,10%,0%,-23%
Cn1cccc1C(=O)N1CCC2(CCCN(Cc3ccncc3)C2)CC1,-1%,nt,nt,nt,nt,5%
Cc1cc(OCC(=O)OCC(=O)NCc2ccco2)ccc1Cl,1%,nt,nt,-1%,nt,nt
CCN1C(=O)c2ccccc2S(=O)(=O)c2ccc(C(=O)NCc3ccccc3Cl)cc21,12%,nt,nt,nt,nt,nt
COc1ccc(OC)c(C(=O)Nc2ccc3[nH]ccc3c2)c1,-7%,nt,nt,-12%,nt,nt
CCC(=O)c1ccccc1OCCCCn1cncn1,11%,-1,nt,10%,2%,?
Cc1c(C(=O)N(CCO)Cc2ccccc2)oc2c(F)cccc12,-4%,35*,32*,-5%,-1%,-23%
CCCc1nc2c(c(=O)c3ccccc3n2C)c(=O)n1-c1ccc(F)cc1,-8%,-2,15,6%,-3%,-3%
CN(C)S(=O)(=O)Oc1ccc(C(=O)Nc2cccc(Cl)c2)cc1,4%,56*,89*,-5%,-9%,-25%
C/C=C/c1ccc(OCC(=O)OCc2csc(Nc3ccc(C)cc3)n2)c(OC)c1,-13%,44*,91*,-5%,-2%,-4%
O=C(Oc1csc(=S)n1C(=O)c1ccccc1)c1ccccc1,?,-4,-25,136%,-22%,8%
Cc1nnc(N2C(=O)C(O)=C(C(=O)c3ccco3)C2c2ccc(C(C)(C)C)cc2)s1 (centres undefined),4%,12*,21,1%,-1%,-3%
O=C(CNCCO)N1N=C(c2cccs2)CC1c1cccs1 (centres undefined),-1%,-1,28,11%,3%,4%
O=C(O)C(=O)/C(=C\c1ccsc1)c1ccc2ccccc2n1,3%,27*,87*,-1%,-3%,nt
CCOC(=O)Cn1nc(NC(=O)c2ccc(C(=O)OC)cc2)cc1C,-2%,19*,3,-21%,-1%,-3%
Cc1ccc(OC(F)F)c(NC(=O)Nc2ccc3c(c2)OCO3)c1,-5%,-4,-10,-6%,5%,3%
Cc1nc2cc(-c3ccc(Cl)cc3)nn2c(C)c1CCC(=O)N1CCN(c2ccccc2)CC1,-1%,nt,nt,nt,nt,nt
Cc1ccccc1C(c1c(C)n(C)n(-c2ccccc2)c1=O)c1c(C)n(C)n(-c2ccccc2)c1=O,1%,nt,nt,nt,nt,nt
Cc1cccc(N2CCN(C(=O)c3cnn(-c4ccccc4)c3C3CCN(C(=O)OC(C)(C)C)CC3)CC2)c1C,-14%[15.4 µM],nt,nt,nt,nt,nt
c1ccc(SCCN2CCc3ccccc3C2)cc1,6%,27*,16,-16%,-6%,0%
Cc1cc(C)cc(OCC(=O)Nc2nc(-c3ccccn3)cs2)c1,2%,nt,nt,-13%,nt,nt
CCOc1ccc(-c2noc(CCC(=O)NCCc3ccccc3)n2)cc1OC,-2%,5,-7,1%,-4%,3%
N=C1/C(=C\c2ccc(OC(=O)c3ccccc3)cc2)C(=O)N=C2SC(N3CCOCC3)=NN12,-4%,15*,11,-13%,1%,-17%
COc1ccc(C(=S)N2CCCCCC2)cc1,-16%,-3,14,-6%,6%,0%
Cc1[nH]nc2c1C(c1ccc(Cl)cc1)C(C#N)=C(N)O2 (centres undefined),2%,19*,-13,-6%,-4%,-6%
SMILES,Tb PYK inh,CHX counter,Shiga toxin inh,RE007 growth inh,LmPK inh,FBPA Giardia inh
COc1cc(CN2CCN(C(=O)c3ccc(-c4ccccc4)cc3)CC2)cc(OC)c1OC,4%,19*,98*,2%,-2%,3%
COC(=O)c1ccc(NC(=O)c2cccc(NC(=O)c3ccco3)c2)cc1,-3%,-2,-11,-14%,4%,-3%
CCOC(=O)c1cc(-c2ccccc2)n(CCCC(=O)Nc2ccc(C)cc2Cl)c1C,10%[15.4 µM],nt,nt,nt,nt,nt
CN(C)N=Nc1ccc(-c2cn(Cc3ccccc3)cn2)cc1,-1%,47*,41*,1%,-1%,6%
CCCCCCc1ccc(N2C[C@H](Cc3ccccc3)[C@@H](CC(=O)Nc3ccccc3)C2=O)cc1,6%,17*,44*,9%,-1%,-13%
Cc1ccc(-c2sc(C(=O)Nc3ccc(Br)cc3)cc2CC(=O)O)cc1,-3%,nt,nt,nt,nt,nt
COc1ccc(CC(=O)NCC2CCCN(Cc3cccc(SC)c3)C2)cc1 (centres undefined),-1%,-2,-3,-6%,2%,0%
COc1ccc(-c2csc(Nc3cccc(C)n3)n2)cc1,-3%,38*,71*,4%,-3%,8%
CC(C)n1c2ccccc2c2nnc(SCC(=O)Nc3ccccc3C(=O)O)nc21,1%,-4,-16,5%,-1%[11.5 µM],6%
COc1ccc(CN(Cc2ccco2)C(=O)COc2ccccc2OC)cc1,7%,nt,nt,nt,nt,nt
COc1ccc(-c2c(=O)n(OCc3nc4ccccc4[nH]3)c3ccccc3[n+]2[O-])cc1,-1%,29*,33,-19%,-1%,-2%
CCN(CC)c1ccc(/C=C(\C#N)C(=O)c2ccc(Br)cc2)cc1,0%,20*,-3,?,-3%,0%
CC(=O)Nc1ccc(C(=O)N/N=C/C2CC3C=CC2C3)cc1 (centres undefined),-6%,12,-2,-3%,0%,-5%
Cc1ccc(NC(=O)Nc2ccccc2CC[N+](=O)[O-])cc1,0%,16*,-2,4%,2%,3%
COc1ccc(OCc2cc(C(=O)N3CCC(OC)CC3)no2)c2ccccc12,3%,41*,126*,-21%,-3%,nt
COc1ccc(S(=O)(=O)N2CCC(C(=O)Nc3nccs3)CC2)cc1,2%,42*,101*,67%,-11%,nt
COC(=O)c1ccc(-c2nc3cc(N)ccc3o2)cc1,4%,18*,38*,-20%,-24%,-9%
O=C(Cn1nnc(-c2cccs2)n1)NCc1ccccc1,4%,21,16,-5%,-2%,3%
COCc1ccc([C@@H]2C[C@H]3CN(Cc4ccccc4C)C(=O)[C@]34CCCN24)o1,-3%,21*,32*,5%,2%,0%
COc1ccc(Oc2cnc3ccccc3n2)cc1,-1%,31*,51*,17%,2%,1%
Cc1ccc(CNC(=O)CCCc2nnc3n(C)c(=O)c4sccc4n23)cc1,3%,nt,nt,nt,nt,nt
N#C/C(=C\C=C\c1ccccc1)C(=O)N1CCCC1,-4%,22*,70*,7%,5%,-6%
COc1ccc(Cn2c(/C=C/c3ccccc3)nc3ccccc32)cc1,2%,65*,82*,-20%,-29%,-21%
N#C/C(C(=O)c1ccccc1)=C1/SC=C(N)N1c1ccccc1,nt,39*,122*,nt,-7%,?
CC(C)C1COC(c2cccc3ccccc23)=N1 (centres undefined),-9%,76*,136*,-9%,?,-7%
CCCCS(=N)(=O)CC[C@H](N)C(=O)O (some centres undefined),nt,nt,nt,nt,nt,-1%
O=C(c1cc2cc(Cl)ccc2[nH]1)N1CCC2(CC1)OCCO2,-2%,28*,30*,14%,11%,nt
Cc1cc2c(s1)c1cnn(Cc3cc(C(F)(F)F)cc(Cl)c3F)c(=O)c1n2C,nt,4,15,nt,nt,nt

# Screens from PubChem BioAssay.
